IL-1B inflam inh: blocks inflammasome-driven IL-1 beta release | THP-1 LPS/ATP IL-1B secretion, AlphaLISA, 16 h; active compounds read low | activity change, % at 57.5 µM | 4.7% of 360,000 active; in the data active means activity change below about -50%; inconclusive means mostly about -30% to -49%; further: on the % scale 0 is the no-effect control and ±100 the full control effect
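Secreted IL-1B measured by AlphaLISA bead assay after 16 h compound exposure of THP-1 cells; compounds (final up to 57.5 uM) added 1 h before LPS (250 ng/mL) and ATP (1.25 mM) stimulation; lower signal means less secretion.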
ClpP mod: qHTS Assay for Activators of ClpP; 1.9% of 340,000 active; Potency, µM (doses to about 57.5 µM), without a hit: top-dose activity change, negative = active; purified B. subtilis ClpP, FRET peptide cleavage, 20 min; ATP-dependent Clp protease proteolytic subunit (Bacillus subtilis (strain 168)), P80244; active means well fitted falling curve with a large enough effect; inconclusive means small, poorly fitted or top-dose-only effect; inactive means no such curve, though single readings can be large or run the other way; further: potency means the concentration at half of the fitted maximal effect; the source files actives as falling curves though it sought activators and does not explain the sign; nearly all actives have a fitted effect of over 65% in size
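FRET quenching reversal measured ClpP activation: 10 microg/mL B. subtilis ClpP at pH 8 with the FRET-FV decapeptide, read at 430 nm after 320 nm excitation. The 20-min minus 0-min signal was scaled between DMSO/no-enzyme wells and ADEP (5.8 microM final).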
TDP1 cell noCPT: qHTS for Inhibitors of human tyrosyl-DNA phosphodiesterase 1 (TDP1): qHTS in cells in absence of CPT. DT40 Tdp1-/- hTDP1 cells, no CPT, ATP luminescence, 48 h. AID 686978, 2013. Potency, µM (doses to about 46.2 µM), without a hit: at the highest dose activity change, negative = growth inhibition, actives largely listed as inhibitors. 15% of 420,000 active; further: potency means the concentration at half of the fitted maximal effect; on the % scale 0 is the no-effect control and ±100 the full control effect; nearly all actives have a fitted effect of over 55% in size
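Growth of hTDP1-complemented DT40 Tdp1-knockout cells is measured by ATP luminescence after at least 48 hr compound exposure at 37 °C, with DMSO substituting for the 20 nM CPT used in the parallel screen.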
DRD3 agonist: agonists of human D3 dopamine receptor. P35462. D3R DiscoveRx beta-arrestin cells, luminescence, 90 min. max activation, %. 0.58% of 410,000 active. AID 652048; in the data active means max activation above about 30%; further: 0% is about no effect
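Agonist-mode cell screen: cells plated at 1500/well and incubated overnight at 37 °C, then exposed to library compounds for 90 min at 37 °C. Detection reagent was added for 30–60 min at room temperature, and luminescence was read.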
DRD3 antagonist: D3 dopamine receptor (human) antagonism. P35462. D3R cells, DiscoveRx beta-arrestin luminescence, antagonist mode; active compounds read low. max response, negative = inhibition, %. 2.5% of 360,000 active; in the data active means max response below about -50%; inconclusive means no clear call, values can overlap the other calls; further: on the % scale 0 is the no-effect control and ±100 the full control effect
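Cells expressing the human receptor were seeded at 1500 cells/well, incubated overnight at 37 degrees C in 5% CO2, then exposed to library compounds with dopamine controls for 90 minutes at 37 degrees C before luminescent detection.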
DT40 TDP1 CPT: growth inhibition of DT40 Tdp1-/-;hTDP1 cells with camptothecin (screen for TDP1 inhibitors); AID 686979; 12% of 420,000 active; chicken DT40 Tdp1-/-;hTDP1 cells + 20 nM CPT, ATP luminescence, 48 h; Potency, µM (highest dose often 46.2 µM), for inactives: at the highest dose activity change, negative = growth inhibition, actives largely listed as inhibitors; further: potency means the concentration at half of the fitted maximal effect; on the % scale 0 is the no-effect control and ±100 the full control effect; nearly all actives have a fitted effect of over 55% in size
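Chicken DT40 Tdp1-/- cells complemented with human TDP1, 400 cells/well, exposed to compounds plus 20 nM camptothecin for at least 48 h at 37 C; viability read as ATP content by CellTiter-Glo luminescence.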
* = called active by the depositor; ? = inconclusive; · = not tested or not shown; ! = not active in a repeat. The list is not random: actives were taken first. Their share in the collection is about 21%. Unless noted, the call rests on the fitted dose curve; in most records, active means well fitted inhibition curve with a large enough effect; inconclusive means small, poorly fitted or top-dose-only effect; inactive means flat fitted curve, though single readings scatter.

SMILES	IL-1B inflam inh	ClpP mod	TDP1 cell noCPT	DRD3 agonist	DRD3 antagonist	DT40 TDP1 CPT
O=C(COC(=O)c1cccc(C(F)(F)F)c1)NC(=O)NC1CCCC1	-8.0	1.1%	?	1.0	-22.1	?
Cc1nc(-c2ccc(S(=O)(=O)Nc3ccccc3C)cc2)co1	0.0	1.0%	-19.5%	-12.8	-8.7	?
CCCCN(CC)CCCNC(=O)Cn1ncc2c3ccccc3n(Cc3ccc(F)cc3)c2c1=O	·	-17.4%	-28.5%	-13.6	·	?
COc1ccc(/C=N/NC(=O)c2csc(-n3nc(C)cc3C(F)(F)F)n2)cc1	-15.9	-14.3%	20.6µM*	2.7	-4.3	?
CC(C)CCN1CCC(n2nccc2NC(=O)c2ccc3c(c2)OCO3)CC1	-66.9*	·	-8.9%	14.8	-28.0	16.4%
CCOC(=O)C1(CCOc2ccccc2)CCN(Cc2ccc(-n3cccn3)cc2)CC1	4.4	-2.1%	16.4µM*	0.8	-71.0*	?
C(=N\C(/N=C/c1ccco1)c1ccco1)/c1ccco1	-4.1	15.8µM*	?	1.0	-8.2	-11.8%
CC(=O)Oc1ccccc1C(=O)O	11.5	-15.9%	-0.8%	21.0	?	-0.6%
COc1cc(-c2nc3ccc(Cl)cn3c2Nc2ccc3c(c2)OCO3)ccc1O	·	3.7%	13µM*	-2.3	·	14.6µM*
O=C(Cn1c(=O)n(Cc2nc(-c3ccccc3)no2)c(=O)c2ccccc21)Nc1cccc(C(F)(F)F)c1	·	-10.5%	20.6µM*	9.4	·	?
O=C(COC(=O)c1ccc(S(=O)(=O)N2CCCCCC2)cc1)NCc1ccc(Cl)cc1	5.1	1.5%	6.5%	3.6	6.1	?
C/C(=N\NS(=O)(=O)c1ccc(C)c([N+](=O)[O-])c1)c1cc2ccccc2o1	1.2	-5.4%	-4.7%	-7.7	-70.3*	?
COC(=O)C1N[C@@H]([C@@H](NC(=O)COc2ccccc2)C(=O)NCc2ccsc2)SC1(C)C (some centres not stated)	8.1	-2.3%	?	6.9	10.5	-0.3%
CN(CCOc1ccccc1)C(=O)CCc1c[nH]c2ccccc12	-7.9	·	?	-11.9	5.4	-25.4%
Cc1c(Cl)cccc1NC(=O)CCCn1nc(C)c2sc3ccccc3c2c1=O	·	-11.2%	?	1.4	·	?
O=C(NCCc1ccccc1)[C@@H]1CC=C[C@@H]2CCN(C3CC3)C(=O)[C@@H]21	·	-0.7%	4.3%	·	·	-6.9%
CC1CCCN(C(=O)c2ccc(CSc3nc4ccncc4n3Cc3ccccc3)cc2)C1 (configuration not stated)	·	-8.3%	23.1µM*	-8.2	·	16.4µM*
Cn1cc(C(=O)N/N=C/c2c(O)ccc3ccccc23)ccc1=O	121.7	0.7%	3.66µM*	3.1	11.9	5.17µM*
CCOC(=O)Cc1csc(NS(=O)(=O)c2ccc(F)cc2)n1	3.0	-0.6%	?	4.5	4.1	?
COC(=O)[C@H](C)N(Cc1ccc(Cl)c(Cl)c1)S(=O)(=O)CCNC1CCCC1	?	0.7%	20.6µM*	0.0	-3.9	?
O=C(N/N=C/c1cc([N+](=O)[O-])ccc1O)c1ccncc1	141.8	1.5%	?	-6.8	?	?
COc1ccc2ccc(OCC(=O)Nc3cc(C)on3)cc2c1	-14.0	9.3%	8.0%	6.5	6.4	-14.3%
COc1ccccc1NC(=O)N(Cc1ccco1)Cc1cc2cc(C)cc(C)c2[nH]c1=O	?	-27.0%	14.6µM*	-7.0	-21.0	20.6µM*
O=C1OC(CN2CCOCC2)CN1N=Cc1ccc([N+](=O)[O-])o1 (configuration not stated)	11.8	-0.2%	?	15.9	9.6	14.6µM*
COc1ccc(NC(=O)N2CCc3c(sc4c3CCCC4)C2c2ccc(F)cc2)cc1 (configuration not stated)	·	-7.4%	20.6µM*	-17.4	·	?
SMILES	IL-1B inflam inh	ClpP mod	TDP1 cell noCPT	DRD3 agonist	DRD3 antagonist	DT40 TDP1 CPT
O=C1c2cccc(Cl)c2C(=O)N1c1ccccn1	1.2	·	-26.0%	14.8	4.5	-2.1%
COc1cccc(CNC(=O)COCc2cc(-c3ccc4c(c3)OCO4)on2)c1	·	-23.5%	?	5.2	·	?
CCc1cc(=O)oc2cc(C)cc(OC(C)C(=O)NCCCn3ccnc3)c12 (configuration not stated)	-10.4	3.1%	23.8%	8.2	10.8	-1.9%
Cc1ccccc1OCc1ccc(-c2nc(C#N)c(N3CCC(C(N)=O)CC3)o2)o1	·	3.9%	?	5.7	·	?
Cc1ccc(CN(C(=O)c2csnn2)C(C(=O)NC2CCCC2)c2cccnc2)cc1 (configuration not stated)	-17.0	·	-9.7%	-11.8	7.7	-17.0%
Cc1cccc(-c2noc(CN(C(=O)c3ccc(C)c(C)c3)C(C)C)n2)c1	·	0.4%	3.66µM*	-5.7	·	5.17µM*
Cc1ccn2c(=O)nc(SCC(=O)NCc3ccccc3Cl)nc2c1	-6.4	?	10.9%	3.4	16.0	-12.6%
COc1cc(Br)cc(/C=N/NC(=O)Cc2ccc(C(F)(F)F)cc2[N+](=O)[O-])c1O	76.2	0.9%	2.59µM*	11.0	-2.4	1.84µM*
C[C@@H]1C[C@H]2[C@@H]3C[C@H](F)C4=CC(=O)C=C[C@]4(C)[C@@]3(F)[C@@H](O)C[C@]2(C)[C@@]1(O)C(=O)COC(=O)C(C)(C)C	0.0	2.6%	23.1µM*	-4.9	0.0	23.1µM*
CCOC(=O)c1c(-c2cccs2)csc1N	-5.4	·	3.1%	-7.5	2.8	2.2%
CCN(CC)c1ccc(Nc2cc3n(c(=O)n2)CCc2cc(OC)c(OC)cc2-3)cc1	-94.8*	·	?	20.0	32.5	3.3%

Screening results: PubChem, National Center for Advancing Translational Sciences (NCATS)
